# This is a sample that favours compounds with a hit; in the whole collection about 11% have one here.
# AmpC inh detg: qHTS Inhibitors of AmpC Beta-Lactamase (assay with detergent). P00811. AmpC hydrolysis of nitrocefin, absorbance 480 nm, 0.01% Triton. Potency, µM (titrated, usually from 114 µM), inactives show at the highest dose activity change, negative = inhibition, most hits filed as inhibitors. hit rate 0.041% among 370,000. AID 485294, 2010;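 further: 0% = no-compound wells and -100% = no-enzyme wells; nearly all actives have a fitted effect of over 25% in size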
# Target sequence (P00811 whole entry, looked up): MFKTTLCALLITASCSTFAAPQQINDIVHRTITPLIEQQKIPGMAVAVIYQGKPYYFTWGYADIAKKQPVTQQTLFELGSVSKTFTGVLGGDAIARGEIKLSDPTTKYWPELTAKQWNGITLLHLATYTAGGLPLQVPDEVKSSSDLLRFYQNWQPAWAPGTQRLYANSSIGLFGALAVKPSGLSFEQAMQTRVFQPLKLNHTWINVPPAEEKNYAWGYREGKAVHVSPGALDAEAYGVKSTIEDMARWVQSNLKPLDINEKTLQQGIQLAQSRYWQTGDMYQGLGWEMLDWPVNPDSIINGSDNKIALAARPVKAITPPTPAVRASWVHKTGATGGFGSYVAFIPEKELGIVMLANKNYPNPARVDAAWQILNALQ
#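 20 mM phosphate pH 7.0 + 0.01% (detergent screen) or 0.0001% Triton X-100; 5.3 nM AmpC reagent; cpd preinc 15 min RT; nitrocefin (800 uM stock) to start; A480 q20 s × 4 min; Activity was normalised to no-enzyme and no-compound control wells.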
# AMA1 RON2 block: qHTS for Inhibitors of AMA1-RON; Towards Development of Antimalarial Drug Lead: Primary Screen. Plasmodium falciparum AMA1 (3D7) - RON2 peptide interaction. AlphaScreen AMA1-biotinylated RON2 peptide binding. Potency, µM (top dose mostly 58.2 µM), for the others: at the top dose activity change, negative = inhibition, most hits filed as inhibitors. hit rate 0.2% among 360,000;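 further: 0% = vehicle wells and -100% = peptide control; nearly all actives have a fitted effect of over 45% in size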
#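 AMA1 (3D7) with his tag at 25 nM final met compounds first, then biotinylated RON2 peptide at 25 nM; detection used donor plus acceptor beads, 10 µg/mL apiece, read by AlphaScreen after 30 min at room temperature.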
# Pf growth 96h: Primary qHTS for delayed death inhibitors of the malarial parasite plastid, 96 hour incubation; hit rate 6.9% among 320,000; P. falciparum luciferase reporter growth, 96 h; Potency, µM (doses to about 28.7 µM), for inactives: top-dose activity change, negative = inhibition, hits mostly inhibitors
#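 P. falciparum expressing integrated firefly luciferase, in erythrocytes at 2% hematocrit, 0.05% parasitemia, incubated with compounds 96 h at 37 C, 5% CO2. Growth inhibition read as loss of luminescence; two-generation exposure targets delayed-death apicoplast inhibitors.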
# HCV inhibitor: qHTS Assay for Inhibitors of Hepatitis C Virus (HCV) | Potency, µM (doses to about 41.8 µM), for the others: at the top dose activity change, negative = inhibition, usual class: inhibitors | AID 651820, 2012 | hit rate 3.4% among 340,000 | Huh7.5.1 HCVcc-Cre infection, luciferase reporter, 44 h
#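 A cell-based infection assay in which seeded cells (1,000 per well) receive test compound after 4 h, are inoculated with HCVcc-Cre at approximately 0.5 moi, and are incubated 44 h before luminescence detection.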
# AmpC no deterg: qHTS Inhibitors of AmpC Beta-Lactamase (assay without detergent) | P00811 | AmpC nitrocefin hydrolysis, absorbance 480 nm, 0.0001% Triton | hit rate 0.52% among 330,000 | Potency, µM (highest dose often 57.1 µM), without a hit: at the highest dose activity change, negative = inhibition, actives largely listed as inhibitors;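 further: plate controls were no compound for no effect and no enzyme for full effect; nearly all actives have a fitted effect of over 20% in size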
#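 AmpC (5.3 nM in the dispensed reagent) in 20 mM phosphate pH 7.0 with 0.01% (detergent screen) or 0.0001% Triton X-100 was preincubated with compounds for 15 min at room temperature. Nitrocefin was then added from an 800 uM solution, and hydrolysis was followed at 480 nm.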
# Pf growth 48h: Primary qHTS for delayed death inhibitors of the malarial parasite plastid, 48 hour incubation. P. falciparum luciferase growth in erythrocytes, 48 h. Potency, µM (top dose mostly 28.7 µM), inactives show at the top dose activity change, negative = inhibition, actives largely listed as inhibitors. hit rate 5.9% among 310,000
#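 Luciferase-expressing P. falciparum in infected erythrocytes (2% hematocrit, 0.1% parasitemia final) in RPMI 1640/0.5% Albumax were exposed to compound for 48 hours at 37 C, 5% CO2; growth read as luminescence.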
# Starred values were filed as active, the others as inactive; ? = inconclusive; / = no result shown; [ ] = remark or other dose. The call rests on the fitted dose curve; in most records, active means well fitted curve in the direction sought with a large enough effect; inconclusive means small, poorly fitted or top-dose-only effect, or another doubt; inactive means no such curve, though single readings can be large; an effect the other way counts as inactive or inconclusive. Unless noted, on the % scale 0 is the no-effect control and ±100 the full control effect; potency means the concentration at half of the fitted maximal effect.
SMILES,AmpC inh detg,AMA1 RON2 block,Pf growth 96h,HCV inhibitor,AmpC no deterg,Pf growth 48h
COC(=O)[C@@]1(C)[C@H]2C(=O)N(Cc3ccccc3)C(=O)[C@H]2[C@H]2CN(C)C(=NC3CCCCC3)N21,/,8%,/,0.56µM*,49%,/
Cc1onc(-c2c(Cl)cccc2Cl)c1C(=O)N/N=C(\N)COc1ccc(Cl)cc1,-9%,76%,?,2.8µM*,?,2.3µM*
COc1ccc(-n2cc(C(=O)NCCc3cc(OC)ccc3OC)c3ccccc3c2=O)cc1,-1%,/,/,/,/,/
COc1ccc2cc(C(=O)C3CCCN(C(=O)C4=NN(C)C(=O)CC4)C3)ccc2c1 (centres undefined),-4%,-6%,5.2µM*,-6%,146%,0%
Cc1ccc(S(=O)(=O)N2CCN(C(=O)c3ccco3)CC2)c(C)c1,-8%,9%,10µM*,3%,3%,-4%
Cc1nc2c(=O)[nH]c(=S)[nH]c2[nH]c1=O,/,28µM*,/,7%,/,/
COc1ccc(OC)c(C(=O)NC2CC(C)(C)Cc3c2cnn3-c2ccccc2)c1 (centres undefined),?,8%,4%,13µM*,61%,?
C=CC[N+]1(CC#Cc2ccccc2)CCCC1,-2%,2%,20%,-7%,-38%,?
CCOc1ccc(CN2CCNC(=O)C2CC(=O)NCCc2cnccn2)cc1 (centres undefined),1%,32%,0%,8%,22%,-2%
CCOC(=O)c1c(CN2CCOCC2)n(C)c2cc(Br)c(O)c(CN(C)C)c12,7%,-1%,?,?,72%,10µM*
O=c1c2ccccc2nc2n1CCCCC2,-1%,7%,?,5%,-10%,62%
CCc1nnc(NC(=O)CSc2nc3c([nH]c4ccccc43)c(=O)n2-c2ccc(F)cc2)s1,-4%,/,/,/,/,/
CCCOc1ccc(/C=N/NC(=O)c2nnn(-c3nonc3N)c2-c2cccs2)cc1OC,-1%,-2%,12µM*,?,-31%,13µM*
Cc1ccc(C)c(N2CCN(S(=O)(=O)c3ccc4c(c3)CC(=O)N4C)CC2)c1,-3%,-6%,0%,1%,25%,8.3µM*
CSc1ccc(CN2CCSCC2)cc1,-11%,-12%,30%,23%,-20%,3%
COc1cc(OC)cc(-c2c(-c3ccc(F)cc3)c3cc(-c4cnc(OC)nc4)ccc3n2C)c1,-1%,2%,4.7µM*,?,-23%,4.1µM*
CCCCCn1c(CCNC(=O)c2cccs2)nc2ccccc21,1%,-4%,-19%,?,-8%,?
CCc1ccc(NC(=O)C[n+]2cc(-c3ccc(C)cc3)n3c2CCC3)cc1,2%,-11%,1.5µM*,?,33%,2.9µM*
O=C1NC(=O)N(Cc2cccs2)C(=O)/C1=C/c1ccc(N2CCOCC2)cc1,6%,-6%,33%,11%,-27%,10%
CCOC(=O)c1ccc(NC2c3ccccc3C(=O)N2c2ccc(C)cn2)cc1 (centres undefined),?,3%,12µM*,12%,-7%,/
CCc1ccc(NC(=O)Cn2c(=O)c3cccn3c3ccccc32)cc1,8%,-6%,?,2%,-26%,-12%
COc1ccc(/C=N/NS(=O)(=O)c2ccc(C)cc2)cc1,-6%,-5%,3.3µM*,32%,-20%,35%
O=C(Nc1ccccc1-c1ccccc1)c1cccc([N+](=O)[O-])c1,12%,-8%,9.3µM*,?,-22%,?
Cc1ccc2c(NCc3ccco3)nc(NC(C)C)nc2c1,/,-13%,/,/,/,/
O=C(CCCCCn1c(=O)[nH]c2ccsc2c1=O)NCc1ccccc1,6%,/,/,/,/,/
SMILES,AmpC inh detg,AMA1 RON2 block,Pf growth 96h,HCV inhibitor,AmpC no deterg,Pf growth 48h
Cc1ccccc1-c1ccnc2c(-c3ccc(F)cc3)c(C)nn12,-3%,/,/,/,/,/
CCNC(=S)Nc1ccc(C)c(S(=O)(=O)Nc2ccccc2OC)c1,4%,-10%,5%,-4%,-3%,-5%
O=C(/C=C/c1ccccc1)N1CCC(Cc2ccccc2)CC1,-3%,3%,8.3µM*,13%,7%,?
Cc1c(N(C)S(=O)(=O)c2cccc(C(=O)NCC3CCCO3)c2)c(=O)n(-c2ccccc2)n1C (centres undefined),-2%,-20%,?,18%,2%,26%
Cc1cc(-c2ccco2)n(CC(=O)O)n1,5%,-5%,6.6µM*,11%,-7%,25%
Cc1cc(=O)n(Cc2ccco2)c(=S)[nH]1,/,-17%,/,/,/,/
O=C(NCCN1CCCCC1)/C(=C/c1ccco1)NC(=O)c1ccccc1,0%,-5%,6.6µM*,-8%,4%,2%
COCCN(C(=O)COC(=O)C(c1ccccc1)c1ccccc1)c1c(N)n(Cc2ccccc2)c(=O)[nH]c1=O,?,14%,7.4µM*,-16%,205%,10µM*
Cc1cccc(NC(=O)c2c(C)cc(C)nc2SCC(=O)c2ccccc2)c1,-5%,/,/,/,/,/
CCOC(=O)c1ccccc1NC(=O)N1CCOc2ccc(Cl)cc21,0%,/,/,/,/,/
Cc1cccc(-n2c(SCC(=O)Nc3ncc(Cl)cc3Cl)nc3ccccc32)c1,0%,-13%[11.6 µM],4.7µM*,11µM*,-13%,?
Cc1cc(NC(=O)C2CC2)n(-c2nc3ccccc3s2)n1,?,-2%,1%,?,-22%[11.4 µM],14%
CCOc1cc(C(=O)N2CCC(CC3CC(c4cccc(Br)c4)=NO3)(C(=O)NCC3CCCCC3)CC2)cc(OCC)c1OCC (centres undefined),?,2%,?,?,70%,0.37µM*
O=C(CSc1oc(-c2ccco2)nc1S(=O)(=O)c1ccc(Br)cc1)c1ccc(Cl)cc1,7%,/,/,/,/,/
Cc1nc(NC2=NCN(CCc3ccccc3)CN2)nc2ccccc12,-1%,/,/,10%,-11%,?
CC(NC(=O)C(C)N1CCN(S(=O)(=O)c2ccccc2)CC1)c1ccccc1 (centres undefined),-7%,-6%[11.6 µM],?,-20%,-3%,-32%
O=C(NNC(=O)C1CCN(S(=O)(=O)c2cccc(C(F)(F)F)c2)CC1)C1CC1,0%,57%,12%,9%,1%,15%

# Screening data (PubChem)
